From PubChem BioAssay (NCI) come the findings set out here.

Among the test systems are HCT-15 colon; HT29 colon; SNB-75 CNS; SNB-19 CNS; U251 CNS; PC-3 prostate; SK-MEL-5 melanoma; UACC-62 melanoma; LOX IMVI melanoma; SK-MEL-28 melanoma; SK-MEL-2 melanoma; EKVX NSCLC; SN12C renal; UO-31 renal; TK-10 renal; ACHN renal; CAKI-1 renal; A498 renal; CCRF-CEM leukemia; MOLT-4 leukemia.
Common to all, as to assay: NCI-60 one-dose screen, 48 h (100 = growth as untreated, 0 = no growth, -100 = all killed)
Details in all cases: 10 µM unless noted

Compounds without any hit were thinned out: in the full panel of roughly 83,000, 20% have a hit.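 In brief: 96-well plates, 48 h treatment, single concentration, percent growth endpoint.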 Unmarked numbers belong to inactive results. Active and inactive are the calls of the source. The calls were made as follows: active = growth percent below 10; inactive = the rest.

On to `CN1CCN(Cc2ccc(NC(=O)c3cncc(C#Cc4cnc5ccc(NCCCO)nn45)c3)cc2C(F)(F)F)CC1`, for which the growth with HCT-15 colon was 1.94% (active); in the test on HT29 colon it was -2.42% (active); in the test on SNB-75 CNS, -70.8% (active); in the test on SNB-19 CNS, -0.64% (active); in the test on U251 CNS it was -68% (active); in the test on PC-3 prostate, -19.2% (active). The growth in the test with SK-MEL-5 melanoma was -87% (active); in the test with UACC-62 melanoma it was -14.1% (active); in the test with LOX IMVI melanoma it was -86.3% (active); with SK-MEL-28 melanoma it was -21% (active); in the test on SK-MEL-2 melanoma, -90.8% (active); in the test with EKVX NSCLC it was -3.09% (active). Moreover, the growth was 15.6% in the test with SN12C renal; -1.42% (active) with UO-31 renal; -28.7% (active) in the test with TK-10 renal; 3.14% (active) in the test with ACHN renal; -1.99% (active) in the test with CAKI-1 renal; -98.8% (active) in the test on A498 renal. The values for the growth in the test with CCRF-CEM leukemia and with MOLT-4 leukemia were 6.66% (active) and 8.92% (active), respectively.
For `O=C1CC(=O)N2CSCN(C(c3ccccc3)c3nc4ncncc4[nH]3)C2=N1` (stereo not given), the growth in the test with HCT-15 colon is 100%; with HT29 colon, 106%; in the test on SNB-75 CNS, 99.8%; with SNB-19 CNS, 93.8%; in the test with U251 CNS, 97.9%; with PC-3 prostate, 98%. Further, the growth in the test with SK-MEL-5 melanoma is 105%; in the test on UACC-62 melanoma, 97%; in the test on LOX IMVI melanoma, 108%; with SK-MEL-28 melanoma, 117%; in the test with SK-MEL-2 melanoma, 96.6%; with EKVX NSCLC, 94.3%. Further, the growth was 103% in the test on SN12C renal; 79.6% in the test on UO-31 renal; 106% in the test on TK-10 renal; 99.8% with ACHN renal; 93.2% in the test with CAKI-1 renal; 85.8% in the test on A498 renal. The growth in the test on CCRF-CEM leukemia is 108%; in the test on MOLT-4 leukemia it was 112%.
As for `CS(=O)(=O)Nc1cc(-c2ccc3ncc(C#N)c(Nc4cccc(Cl)c4F)c3c2)cnc1Cl`, the growth in the test on HCT-15 colon is 8.27% (active); with HT29 colon, 2.88% (active); with SNB-75 CNS, 47.9%; in the test on SNB-19 CNS it was 5.43% (active); with U251 CNS, -8.19% (active); in the test on PC-3 prostate, -16.3% (active). Also, the growth in the test with SK-MEL-5 melanoma is -89.9% (active); in the test on UACC-62 melanoma, -32% (active); in the test on LOX IMVI melanoma it was -62.2% (active); with SK-MEL-28 melanoma, 2.61% (active); with SK-MEL-2 melanoma it was -71.3% (active); in the test with EKVX NSCLC it was -5.3% (active). The growth with SN12C renal is 16.1%; in the test with UO-31 renal it was -16.1% (active); with TK-10 renal, -31% (active); in the test with ACHN renal it was 12.7%; in the test on CAKI-1 renal, -5.21% (active); in the test on A498 renal, -50.9% (active). Moreover, the figures for the growth in the test on CCRF-CEM leukemia and in the test on MOLT-4 leukemia were 2.5% (active) and -11.1% (active), respectively.
With `C=CCn1c(-c2nc3ccc(C(=C(C#N)C#N)c4ccccc4)cc3[nH]2)cc2cc(Br)ccc21`, the growth with HCT-15 colon is 30.4%; in the test with HT29 colon it was 64.4%; in the test with SNB-75 CNS it was 89.3%; in the test on SNB-19 CNS it was 70.8%; in the test on U251 CNS, 51.9%; in the test with PC-3 prostate, 31.5%. Moreover, the growth was 55.9% with SK-MEL-5 melanoma; 39.5% with UACC-62 melanoma; 36.4% with LOX IMVI melanoma; 82.9% in the test with SK-MEL-28 melanoma; 96.7% in the test on SK-MEL-2 melanoma; 42.9% in the test with EKVX NSCLC. The growth was 69% in the test on SN12C renal; 51.9% with UO-31 renal; 94% with TK-10 renal; 55.6% in the test with ACHN renal; 48.8% with CAKI-1 renal; 87.7% in the test with A498 renal. Also, the growth with CCRF-CEM leukemia is 50.5%; in the test with MOLT-4 leukemia, 36.4%.
`O=C(CNc1nc(-c2cccc([N+](=O)[O-])c2)cs1)Nc1cccc([N+](=O)[O-])c1`: the growth was 3.96% (active) with HCT-15 colon; -34.9% (active) in the test on HT29 colon; 52.9% in the test with SNB-75 CNS; -12.3% (active) in the test on SNB-19 CNS; -14.8% (active) with U251 CNS; -37.8% (active) in the test on PC-3 prostate. Also, the growth is -84.5% (active) in the test on SK-MEL-5 melanoma; -62.6% (active) in the test with UACC-62 melanoma; -74.3% (active) with LOX IMVI melanoma; -24.3% (active) in the test with SK-MEL-28 melanoma; 9.35% (active) in the test with SK-MEL-2 melanoma; 52.9% in the test on EKVX NSCLC. Also, the growth in the test on SN12C renal is -4.54% (active); in the test with UO-31 renal, -79.3% (active); with TK-10 renal, -13.6% (active); in the test on ACHN renal, -20.1% (active); in the test with CAKI-1 renal, -10.3% (active); in the test with A498 renal, -77.4% (active). The figures for the growth in the test on CCRF-CEM leukemia and with MOLT-4 leukemia were -0.65% (active) and 6.77% (active), respectively.
For the compound `CC[C@H](CO)Nc1ccc2ncc(C#Cc3cncc(C(=O)Nc4ccc(CN5CCN(C)CC5)c(C(F)(F)F)c4)c3)n2n1`, the growth in the test with HCT-15 colon was -38.1% (active); in the test with HT29 colon, -35.6% (active); in the test with SNB-75 CNS, -91.3% (active); in the test with SNB-19 CNS, -22.4% (active); in the test with U251 CNS it was -85.3% (active); in the test with PC-3 prostate, -31.7% (active). The growth in the test with SK-MEL-5 melanoma is -95.4% (active); in the test on UACC-62 melanoma, -57.7% (active); in the test on LOX IMVI melanoma, -98.8% (active); with SK-MEL-28 melanoma, -79.9% (active); with SK-MEL-2 melanoma it was -97.7% (active); in the test with EKVX NSCLC, -64.3% (active). Also, the growth in the test with SN12C renal is -65.1% (active); in the test with UO-31 renal, -83.3% (active); in the test on TK-10 renal it was -57% (active); with ACHN renal it was -98.6% (active); in the test on CAKI-1 renal it was -79.7% (active); in the test on A498 renal it was -99.4% (active). Besides, the growth in the test with CCRF-CEM leukemia is 1.55% (active); with MOLT-4 leukemia, -3.11% (active).
For `COc1ccc(/C=N/NC(=O)c2cn(C3CC3)c3c(OC)c(N4CC5CCCNC5C4)c(F)cc3c2=O)cc1` (stereo not given), the growth with HCT-15 colon was 47.6%; in the test with HT29 colon, 32.4%; in the test with SNB-75 CNS, 93.1%; in the test on SNB-19 CNS it was 96.6%; in the test on U251 CNS it was 89.4%; in the test with PC-3 prostate it was 75.1%. The growth in the test on SK-MEL-5 melanoma is 87.1%; with UACC-62 melanoma, 100%; in the test with LOX IMVI melanoma, 19.6%; with SK-MEL-28 melanoma, 92.8%; in the test with SK-MEL-2 melanoma, 107%; in the test on EKVX NSCLC it was 102%. In addition, the growth in the test with SN12C renal was 81%; in the test with UO-31 renal it was 62.4%; in the test on TK-10 renal it was 116%; in the test on ACHN renal, 88.7%; in the test on CAKI-1 renal, 82.9%; with A498 renal, 83.3%. For the same compound, the growth in the test with CCRF-CEM leukemia was 63.6%; in the test on MOLT-4 leukemia, 60.4%.
As to `CN(C)CCN(C)c1ccc2ncc(C#Cc3cncc(C(=O)Nc4ccc(CN5CCN(C)CC5)c(C(F)(F)F)c4)c3)n2n1`, the growth in the test with HCT-15 colon is -25.2% (active); in the test on HT29 colon, -66.1% (active); in the test on SNB-75 CNS, 47.9%; in the test on SNB-19 CNS it was -11.3% (active); with U251 CNS it was 64.1%; in the test with PC-3 prostate it was 65.2%. In addition, the growth in the test with SK-MEL-5 melanoma was 96.4%; in the test with UACC-62 melanoma, 93%; with LOX IMVI melanoma, -89% (active); in the test on SK-MEL-28 melanoma it was 105%; in the test with SK-MEL-2 melanoma, 84.5%; in the test on EKVX NSCLC, 86.9%. The growth is 36.1% with SN12C renal; 68.7% in the test with UO-31 renal; 134% with TK-10 renal; 47.2% in the test with ACHN renal; 58.1% in the test with CAKI-1 renal; 112% in the test with A498 renal. Further, the growth in the test with CCRF-CEM leukemia is 7.73% (active); with MOLT-4 leukemia it was 3.55% (active).
